Assay outcomes from PubChem BioAssay.
Many of the other results were omitted from the sample, so hits are more common in it than they were.
Pf Dd2 inh: qHTS Primary assay for Inhibitors of Plasmodium falciparum Dd2 growth in vitro; P. falciparum Dd2 growth, SYBR Green, 72 h; Potency, µM (top dose mostly 28.9 µM), for inactives: at the highest dose activity, negative = inhibition, hits mostly inhibitors; hit rate 4.3% among 120,000; AID 1347417, 2020; active = well fitted inhibition curve with a large enough effect;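 also: plate controls were DMSO vehicle for no effect and reference drug for full effect; nearly all actives have a fitted effect of over 65% in size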
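Infected erythrocytes (Dd2, 0.3% parasitemia, 2.5% hematocrit final) are added to compound in RPMI-1640/Albumax II medium, grown 72 h at 37C in low oxygen, then lysed with saponin/Triton-X containing SYBR Green and read by fluorescence.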
An asterisk follows results filed as active; ! = a repeat was not active; [ ] = remark or other dose. Potency is read from the fitted curve at half-maximal effect.

For CCCNC(=O)O[C@@H]1CC[C@]2(C)C(CC[C@H]3OC(=O)C[C@H]32)[C@]1(C)CO (stereo not given in full) the results were Pf Dd2 inh -15%[44.1 µM].
CC(=O)Nc1ccc(S(=O)(=O)NC[C@@H]2C=C(C)[C@H](CC(=O)O)C[C@H]2C(C)C)cc1 was read as Pf Dd2 inh inactive.
CCN1c2cc(C(=O)Nc3ccc(F)c(F)c3)ccc2C(=O)N2CCCCC21 (stereo not given) was read as Pf Dd2 inh -3%.
CCOc1ccc(NC(=O)c2oc3ccccc3c2NC(=O)COc2cccc(OC)c2)cc1 was read as Pf Dd2 inh 13%.
Screening COc1ccc(NC(=O)C2CCN(c3cc(C(F)(F)F)ncn3)CC2)cc1OC returned Pf Dd2 inh 11µM*.
For CCc1ccccc1Nc1nn2c(=O)c3ccc(C(=O)NCc4cccs4)cc3nc2s1 the results were Pf Dd2 inh 14µM*.
Screening O=C(COc1ccc(F)cc1)Nc1cccc(-c2nnc3n2CCCC3)c1 returned Pf Dd2 inh 8.9µM*.
CCC(C(=O)N1CCc2onc(-c3ccc(F)c(F)c3)c2C1)n1cccn1 (stereo not given) was read as Pf Dd2 inh -24%.
`c1cncc(-c2nc3ncccc3[nH]2)c1` gave Pf Dd2 inh -6%[44.1 µM].
`CC(C)OCCCNC(=O)C1c2ccccc2C(=O)N(Cc2ccccc2)C12CCCC2` (stereo not given) gave Pf Dd2 inh -17%.
Cc1noc(C2CC3(CCN(C(=O)Cn4c(=O)oc5ccccc54)CC3)CN2C)n1 (stereo not given) was read as Pf Dd2 inh -29%.
COc1ccc(CCNC(=O)Cc2ccc(N(Cc3ccccc3)C(=O)c3ccco3)cc2)cc1 was read as Pf Dd2 inh -7%.
Screening COC(=O)c1ccccc1NC(=O)c1sc2nc(C)cc(C)c2c1NC(=O)c1ccccc1OC returned Pf Dd2 inh 33%.
Screening C#CCN(C)C(=O)[C@@H](C)C1CC[C@@]2(C)Cc3sc(NC)nc3[C@@H](C)[C@@H]2[C@H]1O (stereo not given in full) returned Pf Dd2 inh inactive.
For COc1ccccc1C(=O)N1CCC2(CC(C)=NO2)C1 (stereo not given) the results were Pf Dd2 inh -13%[44.1 µM].
For c1ccc(Cn2nc(C3CCOC3)nc2-c2ccoc2)cc1 (stereo not given) the results were Pf Dd2 inh -2%.
COCC(=O)N1CCC(N2C(=O)C3(CCCCC3)C2c2ccccc2)CC1 (stereo not given) was read as Pf Dd2 inh -30%.
Screening CCC(Sc1nncn2c1cc1occc12)C(=O)Nc1ccc(C)c(Cl)c1 (stereo not given) returned Pf Dd2 inh 14µM*.
COc1ccc(C(=O)Nc2ccc3c(N4CCCCC4)ncnc3c2)cc1 was read as Pf Dd2 inh -22%.
Cn1ccc(CN2CCn3c(nn(-c4ccc(F)cc4F)c3=O)C2)c1 was read as Pf Dd2 inh 8.9µM*.
For CCc1cc(=O)n(CC(=O)N2CCN(c3ccc(OC)cc3)CC2)c(N2CCOCC2)n1 the results were Pf Dd2 inh inactive.
For COCC(=O)NC[C@H]1COCc2nc3cc(S(C)(=O)=O)ccc3n21 the results were Pf Dd2 inh 13%[44.1 µM].
`CCOC(=O)Cn1cnc2onc(-c3ccc(F)cc3)c2c1=O` gave Pf Dd2 inh 14%.
For O=C(c1ccc(Cl)cc1)N1CC2(CCN(Cc3cccnc3)CC2)Cc2ccccc21 the results were Pf Dd2 inh -26%.
Screening O=C(CCC[C@@H]1[C@H]2CCCN3CCC[C@@H](CN1Cc1cccnc1)[C@@H]23)Nc1ccncc1 returned Pf Dd2 inh -11%.
Screening COc1cc2c(cc1OC)C(CNC(=O)c1ccc(C)cc1)N(C(=O)NC(C)C)CC2 (stereo not given) returned Pf Dd2 inh -2%.
CCC1=Nc2cc(C(=O)NC(C)c3ccccc3)ccc2Sc2ccc(Cl)cc21 (stereo not given) was read as Pf Dd2 inh 8.9µM*.
Screening Cc1ccc(-c2cc(N3CCCN(C(=O)c4ccco4)CC3)n[nH]2)cc1C returned Pf Dd2 inh -3%.
`O=C(c1ccncc1)N1CCC(c2nc(C3CCOCC3)no2)C1` (stereo not given) gave Pf Dd2 inh -14%.
For COc1ccc(CNC(=O)Cn2c(=O)oc3cc(S(=O)(=O)N4CCCC4)ccc32)cc1 the results were Pf Dd2 inh -1%.
For CS(=O)(=O)N(Cc1cccnc1)C1CN(C(=O)CCCc2c[nH]c3ccccc23)C1 the results were Pf Dd2 inh -22%.
Screening CC(C)c1csc(CN2CC[C@@H](c3ccc4c(c3)OCO4)[C@H](O)C2)n1 returned Pf Dd2 inh -14%.
C=CCNC(=O)N1CCC(O)(c2csc(CN3CCN(c4ccccn4)CC3)n2)CC1 was read as Pf Dd2 inh 1%.
For Cc1cccc(CC(=O)N2CCCCCC2c2nnc(-c3ccccc3)o2)c1 (stereo not given) the results were Pf Dd2 inh inactive.
`FC(F)Oc1ccccc1CN1CCCC12CCN(c1ncccn1)CC2` gave Pf Dd2 inh inactive.
Screening CCc1nc2c(c(-c3ccc(OC)cc3)n1)CN(C(=O)c1ccc(C)cc1)CC2 returned Pf Dd2 inh -23%.
`COc1cccc(CC(=O)N2[C@@H]3CC[C@H]2CC(NC(=O)c2ccc(F)cc2)C3)c1` (stereo not given in full) gave Pf Dd2 inh inactive.
For CC1=C[C@@H](CNC(=O)c2cccnc2)[C@H](C(C)C)C[C@H]1Cc1nc2ccc(F)cc2[nH]1 the results were Pf Dd2 inh inactive.
OC1CCOC2(CCN(Cc3ccc(Br)o3)CC2)C1 (stereo not given) was read as Pf Dd2 inh 2%.
`O=C(c1cccnn1)N1CC(F)(F)C[C@H]1c1nc(-c2ccccc2)no1` gave Pf Dd2 inh 21%.
Screening CCc1nc(NC(=O)C2c3ccccc3C(=O)N(CCOC)C23CCCC3)sc1C (stereo not given) returned Pf Dd2 inh 2µM*.
`O=C(Nc1ccc([C@H]2OCC(=O)N(Cc3ccc(F)cc3)[C@@H]2CO)cc1)c1cnccn1` gave Pf Dd2 inh 2%.
`O=C(c1ccoc1)N1CCC(n2cc(-c3nc(C4CC4)no3)nn2)C1` (stereo not given) gave Pf Dd2 inh inactive.
For Cc1cccc(CNCc2ccccc2OCC(O)CN2CCSCC2)c1 (stereo not given) the results were Pf Dd2 inh 1.6µM*.
Screening O=C1Nc2ccccc2CC12CN(Cc1ccc(C(F)(F)F)cc1)C2 returned Pf Dd2 inh 54%.
`CC(=O)c1cccc(NC(=O)Cn2cccc2-c2nc(-c3ccc4c(c3)OCO4)no2)c1` gave Pf Dd2 inh inactive.
`CCOc1ccc(NC(=O)Cn2ccn3nc4c(c3c2=O)CCCCC4)cc1` gave Pf Dd2 inh 34%.
COc1ccc(Cl)cc1C(=O)N1[C@@H]2CC[C@H]1CC(NC(=O)c1ccncc1)C2 (stereo not given in full) was read as Pf Dd2 inh -12%.
For Cc1cc(C)c(Cn2c(=O)n(Cc3ccccc3)c(=O)c3c(C)c(C)sc32)c(C)c1 the results were Pf Dd2 inh 65%.
Screening O=C(CSc1nc(-c2ccc(Cl)cc2)nc2c1Cc1ccccc1O2)N1CCCCC1 returned Pf Dd2 inh 33%.
Screening COc1ccc(C(=O)N[C@@H]2CCC[C@@H]2C(=O)N(C)C)cc1 returned Pf Dd2 inh 14%.
Screening O=C1NC(=NC2CCCCC2)C2(CCN(CC3CCCCC3)C2)N1c1cc(F)cc(F)c1 (stereo not given) returned Pf Dd2 inh 5µM*.
For CCCCNC(=O)c1nnn2c1COC(c1ccc(C)cc1)C2 (stereo not given) the results were Pf Dd2 inh inactive.
